“And” between values parts separate entries of the source, which are not always exact repeats. Equal values may be shown once. Out of some 5,500 compounds screened, about 2,000 (36%) were called active. About 18% were inconclusive and are not listed. No stated cut-off is given here; in the data, active means normalized growth mostly below about 0.91 (no sharp cut-off); inconclusive means no clear call, values can overlap the other calls; inactive means mostly above about 0.92. The list shows a part of the results.
Assay: chemical genetic growth profiling, strain panel (AID 1159580);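 further: tested at 20 µM; growth read once vehicle control cultures reached saturation at 30 °C; 1 = growth at the plate median or of vehicle wells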
Details: S. cerevisiae deletion strains, growth OD

Measured: normalized growth

CC(=O)O[C@H]1C[C@@H](OC(C)=O)C(C)(C)C2CC(=O)[C@]3(C)C(CC[C@@]4(C)[C@H](C(=O)O)OC(=O)C5OC543)[C@]21C (stereo partly specified)
inactive: locus YAL021C, strain ccr4, stronger effect = lower value 0.96 | locus YAL026C, strain drs2, stronger effect = lower value 0.98 | locus YAL030W, strain snc1, stronger effect = lower value 1.02 | locus YBL061C, strain skt5, stronger effect = lower value 0.995 | locus YBR009C, strain hhf1, stronger effect = lower value 0.988 | locus YBR021W, strain FUR4, stronger effect = lower value 1.03 | locus YBR023C, strain chs3, stronger effect = lower value 1.01 | locus YBR171W, strain sec66, stronger effect = lower value 0.984 | locus YBR229C, strain ROT2, stronger effect = lower value 0.964 | locus YBR231C, strain swc5, stronger effect = lower value 0.988 | locus YBR279W, strain paf1, stronger effect = lower value 1.01 | locus YCL011C, strain gbp2, stronger effect = lower value 0.982 | locus YCL016C, strain dcc1, stronger effect = lower value 0.974 | locus YCL029C, strain bik1, stronger effect = lower value 0.979 | locus YCL061C, strain MRC1, stronger effect = lower value 0.987 | locus YCL069W, strain vba3, stronger effect = lower value 0.991 | locus YCR088W, strain abp1, stronger effect = lower value 1 | locus YDL005C, strain med2, stronger effect = lower value 0.966 | locus YDL035C, strain GPR1, stronger effect = lower value 0.977 | locus YDL040C, strain nat1, stronger effect = lower value 0.995 | locus YDL074C, strain BRE1, stronger effect = lower value 1.04 | locus YDL101C, strain DUN1, stronger effect = lower value 0.991 | locus YDL134C, strain PPH21, stronger effect = lower value 1.05 | locus YDL185W, strain tfp1, stronger effect = lower value 0.965 | locus YDL192W, strain arf1, stronger effect = lower value 0.968 | locus YDR001C, strain nth1, stronger effect = lower value 0.994 | locus YDR069C, strain doa4, stronger effect = lower value 0.994 | locus YDR101C, strain arx1, stronger effect = lower value 0.983 | locus YDR137W, strain rgp1, stronger effect = lower value 0.991 | locus YDR159W, strain sac3, stronger effect = lower value 1.03 | locus YDR162C, strain NBP2, stronger effect = lower value 1.01 | locus YDR195W, strain ref2 0.936 | locus YDR297W, strain sur2, stronger effect = lower value 0.993 | locus YDR318W, strain mcm21, stronger effect = lower value 0.987 | locus YDR334W, strain swr1, stronger effect = lower value 0.976 | locus YDR335W, strain msn5, stronger effect = lower value 0.987 | locus YDR388W, stronger effect = lower value 0.989 | locus YDR392W, strain spt3, stronger effect = lower value 1 | locus YDR502C, strain sam2, stronger effect = lower value 1.02 | locus YEL003W, strain gim4, stronger effect = lower value 0.994 | locus YEL037C, strain rad23, stronger effect = lower value 0.995 | locus YEL061C, strain CIN8 (second series), stronger effect = lower value 0.993 | locus YEL061C, strain CIN8, stronger effect = lower value 0.979 | locus YER015W, strain faa2, stronger effect = lower value 0.987 | locus YER016W, strain bim1, stronger effect = lower value 0.987 | locus YER110C, stronger effect = lower value 0.979 | locus YER111C, strain swi4, stronger effect = lower value 0.987 | locus YER155C, strain BEM2 (second series), stronger effect = lower value 0.992 | locus YER155C, strain BEM2, stronger effect = lower value 0.996 | locus YER167W, strain BCK2, stronger effect = lower value 0.988 | locus YFR010W, strain ubp6, stronger effect = lower value 1.02 | locus YGL078C, strain dbp3, stronger effect = lower value 1.02 | locus YGL086W, strain mad1, stronger effect = lower value 1 | locus YGL167C, strain pmr1, stronger effect = lower value 0.993 | locus YGL173C, strain kem1, stronger effect = lower value 0.997 | locus YGL227W, strain vid30, stronger effect = lower value 0.993 | locus YGL240W, strain doc1, stronger effect = lower value 0.974 | locus YGL248W, strain PDE1, stronger effect = lower value 1.01 | locus YGL253W, strain hxk2, stronger effect = lower value 0.988 | locus YGR135W, strain pre9, stronger effect = lower value 1.06 | locus YGR252W, strain gcn5, stronger effect = lower value 1.07 | locus YHR013C, strain ard1, stronger effect = lower value 0.97 | locus YHR027C, strain rpn1, stronger effect = lower value 0.988 | locus YHR030C, strain SLT2, stronger effect = lower value 0.981 and 1.01 | locus YHR079C, strain IRE1 (second series), stronger effect = lower value 0.983 | locus YHR079C, strain IRE1, stronger effect = lower value 1.03 | locus YHR094C, strain hxt1, stronger effect = lower value 0.992 | locus YHR129C, strain ARP1, stronger effect = lower value 0.987 | locus YHR142W, strain chs7, stronger effect = lower value 0.98 | locus YHR200W, strain rpn10, stronger effect = lower value 1.02 | locus YIL066C, strain RNR3, stronger effect = lower value 0.957 | locus YIL073C, strain SPO22, stronger effect = lower value 0.996 | locus YIL125W, strain kgd1, stronger effect = lower value 0.992 | locus YIR030C, strain dcg1, stronger effect = lower value 0.986 | locus YJL092W, strain hpr5, stronger effect = lower value 0.994 | locus YJL095W, strain BCK1 (second series), stronger effect = lower value 0.983 | locus YJL095W, strain BCK1, stronger effect = lower value 1.08 and 1.01 | locus YJL115W, strain asf1, stronger effect = lower value 0.978 | locus YJL129C, strain trk1, stronger effect = lower value 0.987 | locus YJL134W, strain LCB3, stronger effect = lower value 0.978 | locus YJL154C, strain vps35, stronger effect = lower value 0.978 | locus YJL164C, strain tpk1, stronger effect = lower value 1.02 | locus YJL166W, strain qcr8, stronger effect = lower value 0.977 | locus YJL168C, strain set2, stronger effect = lower value 0.996 | locus YJL187C, strain SWE1 (second series), stronger effect = lower value 1.01 | locus YJL187C, strain SWE1, stronger effect = lower value 0.984
